Source: PubChem BioAssay
hgDAF12 agonist = agonists of H. glycines DAF-12 nuclear receptor; activation, % at 6.8 µM; HEK293 GAL4-hgDAF12 UAS-luciferase reporter, agonist luminescence; normalized to butyrate control; AID 687014; 1.8% of 370,000 active;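 active = activation above a cutoff set at the mean of all screened compounds plus 3 SD, cut at about 10% in these data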;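 also: 0% = DMSO wells and 100% = sodium butyrate wells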
hcDAF-12 act = activators of H. contortus DAF-12 nuclear receptor | HEK293 hcDAF-12 lit1-tk-luc reporter, luminescence; 0% DMSO, 100% Δ7-dafachronic acid | activation, % at 6.8 µM | AID 652067 | 1.4% of 370,000 active;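 active = activation above the mean of all tested compounds plus 3 SD, cut at about 5.5% in these data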;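 also: 100% = response to 3 µM Δ7-dafachronic acid high control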
DAX1 StAR inh = DAX1 (NR0B1) inhibition, primary screen; HEK293T StAR-luciferase reporter, SF-1/DAX-1 repression relief; inhibition, % at 6.8 µM; 1.1% of 370,000 active; AID 652010;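 active = inhibition above the mean over all tested compounds plus 3 SD, cut at about 3.6% in these data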;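 also: 0% = DAX-1 cells with DMSO and 100% = cells lacking DAX-1 with DMSO; higher inhibition means more luminescence from relief of DAX-1 repression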
esBAF inh = blocks esBAF chromatin remodeling in mouse ES cells; Bmi1-luciferase knock-in reporter, 24 h; 100% = twice the neutral-well signal; reporter increase, % at 12.5 µM; 2% of 350,000 active; in the data active = activation above about 40%;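 also: 0% = median of the plate's neutral control wells and 100% = double that signal; a rise in the Bmi1 reporter signal indicates esBAF inhibition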
ssDAF12 agonist = S. stercoralis DAF-12 activation, primary screen | activation, % at 6.8 µM | HEK293 ssDAF-12/GRIP1 lit1-tk-luc reporter, luminescence; % of 3 µM dafachronic acid response | 1% of 370,000 active;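 active = activation above the mean over all tested compounds plus 3 SD, cut at about 0.9% in these data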;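 also: 0% = DMSO-only wells and 100% = 3 µM delta7-dafachronic acid wells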
Wnt bcat act = activators of Wnt/beta-catenin signaling; Wnt/beta-catenin reporter cell assay, activator, plate reader; AID 743398; 1.2% of 300,000 active; activation, % at 9.35 µM; in the data active = activation above about 30%, passing the limit was not always enough;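 also: 0% = neutral control wells and 100% = positive control wells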
* hit, by the source's call; ? = inconclusive; / = no result given. Hits are enriched below; roughly 4.2% of the tested compounds scored in any of these assays.

SMILES | hgDAF12 agonist | hcDAF-12 act | DAX1 StAR inh | esBAF inh | ssDAF12 agonist | Wnt bcat act
C[C@@H]1CN([C@H](C)CO)S(=O)(=O)c2ccc(C#CC3CC3)cc2O[C@@H]1CN(C)Cc1cccnc1 | / | / | / | 0 | / | /
C=CCn1c(C)cc(C(=O)COC(=O)c2ccc3c(c2)NC(=O)CS3)c1C | -2 | 0 | -1 | 34 | -1 | -3
CC(OC(=O)c1ccccn1)C(=O)Nc1ccc2c(c1)OCCO2 (stereo unspecified) | 11* | 0 | -2 | 11 | -1 | 2
O=C(Nc1cc(F)ccc1F)N[C@H]1CC[C@@H](CCn2cc(C3CC3)nn2)O[C@@H]1CO | / | / | / | -1 | / | /
Cc1ccc2c(c1)c1cccc3c1n2CCN3CCC(N)=O | / | / | / | 75* | / | /
Cc1cnc(C(=O)OCC(=O)c2c[nH]c3ccccc23)cn1 | 5 | 4 | 2 | -4 | 0 | 5
CC1(C)CC(=O)C=C(c2ccc(-c3ccc(S(C)(=O)=O)cc3)cc2)C1=O | 7 | -1 | -1 | 65* | -1 | -1
Cc1noc(C)c1NC(=O)N(C)C[C@@H]1Oc2ccc(NC(=O)CCC(F)(F)F)cc2C(=O)N([C@H](C)CO)C[C@@H]1C | / | / | / | -3 | / | /
C[C@@H](NC(=O)C[C@H]1C[C@H]2c3cc(NC(=O)CN(C)C)ccc3O[C@H]2[C@H](CO)O1)c1ccccc1 | / | / | / | 5 | / | /
CCNC(=O)Nc1ccc2c(c1)C(=O)N(C)[C@H]1CC[C@@H](CC(=O)NCCN3CCCC3)O[C@H]1CO2 | / | / | / | 1 | / | /
COc1ccc(CC(=O)Nc2ccc(-c3cn4ccc(C)cc4n3)cc2)cc1 | 1 | -2 | -1 | 58* | -2 | /
Cc1cc(C)n(CCc2nc(-c3ccc(-c4ccccc4)cc3)cs2)n1 | 4 | -1 | -1 | 70* | -2 | 20
NCC[C@@H]1CC[C@H](NC(=O)Nc2ccc(F)cc2)[C@H](CO)O1 | / | / | / | 3 | / | /
O=C(Nc1nc2ccccc2[nH]1)c1ccccc1F | -11 | -2 | -2 | -80 | -3 | -1
c1ccc(CSc2nnc(-c3ccncc3)o2)cc1 | 10 | 1 | 1 | 5 | -2 | /
O=C(Nc1nccs1)c1cc2c(s1)-c1ccccc1OC2 | 10* | 5 | 3 | 103* | 0 | ?
O=C(CSC1CC(=O)N(CCc2ccccc2)C1=O)Nc1ccc(Br)cc1 (stereo unspecified) | 0 | 5.8* | 0 | / | 0 | /
CCCc1cc(C(=O)NNC(=S)Nc2cccc(C)c2)cs1 | 11* | 0 | 2 | / | 0 | 20
C[C@@H]1CN([C@H](C)CO)C(=O)Cc2cc(NS(=O)(=O)c3cn(C)cn3)ccc2O[C@@H]1CN(C)C(=O)Nc1ccc2c(c1)OCO2 | / | / | / | -5 | / | /
C[C@@H]1CCCCO[C@@H](CN(C)C(=O)Nc2ccc3c(c2)OCO3)[C@H](C)CN([C@H](C)CO)C(=O)c2cc(NC(=O)C3CCCCC3)ccc2O1 | / | / | / | 25 | / | /
COc1ccc(S(=O)(=O)N(C)C[C@H]2Oc3c(NC(=O)NC(C)C)cccc3C(=O)N([C@@H](C)CO)C[C@H]2C)cc1 | / | / | / | -1 | / | /
Cc1ccnc(NC(=O)c2sc3cc(Cl)ccc3c2Cl)c1 | 7 | 0 | 0 | / | -1 | 30
CCOc1ccc(CN(C(=O)c2ccccn2)c2ccc(OC)c(Cl)c2)cc1 | 6 | -2 | 0 | 46* | 0 | 3
Cn1c(=O)c(C(=O)NCC2CCCO2)c(O)c2ccccc21 (stereo unspecified) | 10 | 5 | 3 | ? | 1 | 39*
O=c1c2ccc(Cl)cc2nc(-c2ccc([N+](=O)[O-])cc2)n1O | -2 | -1 | -1 | -6 | -1 | 0
SMILES | hgDAF12 agonist | hcDAF-12 act | DAX1 StAR inh | esBAF inh | ssDAF12 agonist | Wnt bcat act
COCCN(CC(=O)Nc1cccc(C)c1C)C(=O)c1ccc2ccccc2n1 | 6 | 4 | 2 | 47* | 0 | -4
O=C(NCc1ccccn1)c1ccc(-c2ccccc2)cc1 | 10 | 2 | 2 | 22 | 0 | 18
O=C(O)c1cc(-c2ccc(/C=N/N3C(=O)C4C5C=CC(CC5)C4C3=O)o2)ccc1Cl (stereo unspecified) | -1 | -1 | 0 | / | -1 | 0
CCc1ccc2oc(C(=O)Nc3cccnc3)c(C)c2c1 | / | / | / | 17 | / | /
Cc1ccc(CNC(=O)Cc2csc(Nc3nc(=S)[nH]c4ccccc34)n2)cc1 | 2 | 5 | 1 | / | 0 | -1
C[C@@H]1CN([C@@H](C)CO)C(=O)c2ccccc2-c2ccccc2CO[C@H]1CN(C)C(=O)c1ccccc1 | / | / | / | -2 | / | /
CCCN(C)C[C@H]1Oc2cc(C#Cc3ccccc3)ccc2S(=O)(=O)N([C@H](C)CO)C[C@H]1C | / | / | / | 0 | / | /
Clc1cncc(Cl)c1N/N=C/c1ccccc1 | 2 | 1 | 0 | / | -1 | 2
CCOc1ccc2nc(-c3ccccc3)[nH]c2c1 | 12* | 5 | 0 | -36 | 0 | /
CC/C(=N/NC(=O)c1ccc(Br)cc1)c1ccc(OCCN2CCOCC2)cc1 | 4 | -1 | 0 | / | 0 | 1
CN1C(=O)/C(=C/c2ccc(OCc3cccc(F)c3)cc2)NC1=S | -1 | -1 | 0 | -1 | 1.4* | -2
Cc1ccc(NC(=O)CSc2ccccc2NC(=O)c2ccccc2)cc1Cl | 8 | 5.6* | 0 | -8 | 0 | /
C=CCn1c2ccccc2c(=O)c2cc(C#CC[C@@H](C)O)ccc21 | 7 | 2 | 1 | 52* | 0 | 36*
Oc1ccc(N=Nc2ccccc2)o1 | 0 | 0 | 0 | 9 | 4.4* | -1
COC(=O)/C(=C/c1cn(C(C)=O)c2ccccc12)[N+](=O)[O-] | 4 | 5.7* | 0 | / | 0 | -1
COc1ccc(NC(=O)Nc2ccc3c(c2)C(=O)N([C@H](C)CO)C[C@H](C)[C@@H](CN(C)C(=O)Nc2ccc(C(F)(F)F)cc2)OCCCC[C@H](C)O3)cc1 | / | / | / | 2 | / | /
N#Cc1ccccc1OCC(=O)Nc1ccc2c(c1)OCCO2 | 12* | 6.5* | 4.1* | 66* | 0 | -1
CCCCN1C(=O)C(NC(=O)CC(C)C)(C(F)(F)F)C2=C1CC(C)(C)CC2=O (stereo unspecified) | -1 | -2 | 0 | -14 | -1 | 3
Cc1ccc(O)c(-n2nc3ccccc3n2)c1 | 7 | 2 | 1 | 43* | -1 | 10
CCC(=O)N(C)C[C@H]1Oc2ncc(-c3ccc(C(=O)N(C)C)cc3)cc2C(=O)N([C@H](C)CO)C[C@H]1C | / | / | / | 2 | / | /
COc1cccc(-c2cc(C(=O)NCc3ccco3)no2)c1 | 9 | 2 | 2 | 45* | -1 | -4
CC(C)c1ccc(NC(=O)COc2ccccc2)cc1 | 10 | 1 | 1 | 79* | 0 | -2
CCN(CC)c1ccc(NC(=O)c2cccnc2)cc1 | 4 | 1 | 1 | 32 | -1 | 37*
